# According to the supplement of paper PMC6555819:
# Legend:
# Assay in all cases: PBM binding z-score (relative to random genomic background probes); higher = stronger binding; sequences stand for … in GC…GCGATTGACAGCGTAGAATGAAGG
# [1] = test system: PPARg:RXRa DBDmut IVT, anti-RXR (DBD mutation: RXRa K156A/R161A, NR concentration 270 nM, RXRa partner concentration 90 nM)
# Procedure, shortened: (§1)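 Regression normalization was applied to scanned fluorescence from custom Agilent 4×180K protein-binding microarrays. Before scanning, arrays were incubated 1 h with ligand-free nuclear receptor dimers, and binding was detected with antibodies against each partner (one per run). Binding z-scores use the random background probes as reference.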
# [2] = test system: PPARg:RXRa IVT, anti-PPARg (NR concentration 270 nM, RXRa partner concentration 90 nM)
# Procedure, shortened: as §1
# [3] = test system: PPARg DBDmut:RXRa IVT, anti-PPARg (DBD mutation: PPARg1 K132A/R137A, NR concentration 270 nM, RXRa partner concentration 90 nM)
# Procedure, shortened: as §1
# [4] = test system: PPARg DBDmut IVT, anti-PPARg (DBD mutation: PPARg1 K132A/R137A, NR concentration 270 nM)
# Procedure, shortened: as §1
# [5] = test system: PPARg homodimer (NR concentration 180 nM)
# Procedure, shortened: as §1
# [6] = test system: PXR:RXRa (NR concentration 270 nM, RXRa partner concentration 90 nM)
# Procedure, shortened: as §1
# [7] = test system: PXR homodimer (NR concentration 270 nM)
# Procedure, shortened: as §1
# [8] = test system: RARa:RXR (NR concentration 270 nM, RXRa partner concentration 90 nM)
# Procedure, shortened: as §1
# [9] = test system: RARa homodimer (NR concentration 270 nM)
# Procedure, shortened: as §1
# [10] = test system: RARb:RXRa (NR concentration 270 nM, RXRa partner concentration 90 nM)
# Procedure, shortened: as §1
Sequence,PBM binding z-score [1],PBM binding z-score [2],PBM binding z-score [3],PBM binding z-score [4],PBM binding z-score [5],PBM binding z-score [6],PBM binding z-score [7],PBM binding z-score [8],PBM binding z-score [9],PBM binding z-score [10]
CCTACTGGGCCAGCAGGTCATTGATATCAACGTT,3.7,4.16,-0.155,-0.528,1.02,1.46,-0.0906,1.8,-0.335,1.88
ATCTCTAGGTAAAGATTGTTCAGTGAATGCAAAT,2.3,1.85,0.903,0.841,0.219,0.132,0.182,0.436,1.35,0.105
ATCTCTAGGTAACGAAGTTCAGTGAATGCCGAAC,3.22,2.82,0.456,0.901,0.161,1.14,0.916,0.507,0.64,1.14
CCTAATTGGTCAAGGTCACACACGCTATAGGTAC,2.69,3.49,1.13,1.42,3.47,4.32,1.9,4.28,2.79,4.22
CGAACTAGGTCAGGACAGGACAGTGAAGGATGAT,7.58,7.47,1.64,0.603,0.819,1.25,-0.213,0.766,-0.133,3.44
ATCTCTAGGTAAAAGTTAAGTGAATCCCGAGGAT,2.03,2.31,1.28,1.28,0.613,-0.127,-0.352,-0.144,0.373,0.28
TAGCCAAGGTCATGCGGGCCAGTATAGTGTCGGC,1.6,3.47,1.13,0.504,1.92,4.35,1.1,4.48,0.0818,5.09
ACTAGTTGGTCAGCTGAGGTTACACACAATTCGG,1.4,1.58,0.987,0.803,1.09,2.46,0.19,1.64,-0.138,1.73
CCTAGCAGGCCAATATGGGTCACTCAAGGCTTGA,3.27,4.11,-0.447,-0.637,0.511,1.14,-0.649,1.65,-0.474,1.44
GCTATTAGTTGAAAGAGCAACCGAATGATTCTCG,0.238,-0.404,0.37,0.517,0.13,-0.39,-0.276,-0.118,0.294,-0.146
TTACCAAGGTGAAGGTCGTTTATCCCTCTGTAGA,2.02,3.38,0.35,0.225,0.696,1.7,0.623,1.65,-0.48,2.2
CTCGAAAGGTCGTGCTCAGGTGAGCATACCAAAC,0.762,2.31,0.195,0.25,3.06,3.43,-0.196,4.74,-0.133,3.92
ATATGTAGGTTAGCTGGGGCCATTCAGACTAGGC,6.72,5.67,1.64,1.69,1.13,2.87,0.538,1.33,0.314,1.21
CCGACTGGGGCAGAAAGGTCACCATACCATCCGG,1.91,3.29,-0.398,-0.64,4.46,5.07,0.611,6.06,2.92,4.39
TCTAGCAGGCAAGAGGGTCACTCAAGAGGTACGG,0.584,0.0219,-0.412,-0.872,0.722,1.62,-0.663,2.3,-0.406,1.92
CCTACTGGGCCATTCGGAGGTCATTGATCATATG,4.18,3.88,-0.0532,-0.182,1.81,3.79,2.38,3.45,-0.323,2.54
CCTTACGGGTCACGAAGTTATAGCACGACGAGCG,3.76,4.76,0.631,-0.0727,1.89,3.31,-0.0842,3.86,0.765,4.51
TCTTGTAGATCAAGCAGGTTCAGAAAGCCTGAGT,1.67,0.23,-0.203,-0.258,-0.265,1.42,0.458,0.45,-0.397,-0.164
CTACCAAGGTGAACAAGGTGGTTGATTACTATTC,2.63,2.27,0.24,-0.57,0.187,0.111,0.0854,0.44,0.0119,1.43
TATACAGGGTCAAAGGCCAGACTACGAATGTCGA,2.56,5.03,3.07,1.98,2.4,4.42,0.626,6.23,1.41,4.56
CCTTACGGGTCACGAGGTTATAGCGCGACGAGCG,3.89,5.36,1.53,2.01,3.21,4.57,0.486,6.3,1.06,4.56
CTTTACGGGTCACTCCAGGTTATAGCATCGGAGT,4.09,4.57,1.34,1.05,2.31,5.1,0.416,3.97,0.111,3.96
TTAATGAGGTTAAAGATCAGGGAACGTGGCGTCG,4.2,4.61,2.12,1.16,1.89,2.4,0.342,3.61,1.1,2.33
CAACCTAGGTCAGGGCCAGTATAGGAGGAACGTT,2.7,3.26,0.0736,0.168,1.57,0.478,-0.518,1.45,0.172,3.51
